Measured values from PubChem BioAssay (EPA / NIEHS).
Calls of active or inactive are those of the source. The calls were made as follows: active = hit-call score of the fitted dose curve at least 0.9, where 1 is the maximum; inactive = score below 0.9.

These compounds were tested on TTR (gene 7276) (assay: CCTE_GLTED_hTTR_0.125uM: CCTE's human Transthyretin (hTTR) Inhibition Assay, with 0.125uM TTR, Great Lakes Toxicology and Ecology Division (GLTED) Lab (AID 2284431);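 also: hits lower the fluorescence signal relative to DMSO baseline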).
Procedure, shortened: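 Probe-displacement format: chemicals competing for the T4 site release ANSA from 0.125uM TTR during a 2 h incubation, measured by fluorescence at 380 excitation and 475 emission.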

Row | SMILES | AC50
1 | COC(=O)c1ccc(I)cc1S(=O)(=O)NC(=O)Nc1nc(C)nc(OC)n1 | 1.8 µM (active)
2 | N#CSCSc1nc2ccccc2s1 | 10.1 µM (active)
3 | CCCN(CCC)c1c([N+](=O)[O-])cc(C(F)(F)F)c(N)c1[N+](=O)[O-] | 0.348 µM (active)
4 | CC(C)CCCCCCc1ccc(O)cc1 | 1.87 µM (active)
5 | O=C(O)C1(C(=O)Nc2ccc(Cl)cc2Cl)CC1 | 8.06 µM (active)
6 | CCCCC(CC)COC(=O)c1ccccc1C(=O)O (stereo not drawn) | 1.44 µM (active)
7 | CC(C)(c1ccc(O)cc1)c1ccc(O)cc1 | 7.82 µM (active)
8 | O=C(Nc1ccc([N+](=O)[O-])cc1Cl)c1cc(Cl)ccc1O | 0.633 µM (active)
